The panel holds about 79,000 compounds, 15% with a hit somewhere; the sample as a whole holds those more often. Active and inactive are the calls of the source. Rule as the data show it: active = growth inhibition above about 70%; inactive = the rest.
Legend:
[1] = NCI Yeast Anticancer Drug Screen. Data for the rad52 strain (AID 147);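 also: 0% = growth of vehicle-treated control cultures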; conditions: S. cerevisiae rad52 mutant growth inhibition, active compounds read high
Method in brief: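 DNA repair-defective yeast; compound exposure; growth scored against vehicle controls.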

[2] = NCI Yeast Anticancer Drug Screen. Data for the wt1 strain (AID 149);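 also: 0% = growth of vehicle-treated wt1 cultures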; conditions: S. cerevisiae wt1 strain (SPY 50644) growth inhibition, active compounds read high
Method in brief: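 wt1 strain grown with compound or vehicle; inhibition taken from the growth difference.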

[3] = NCI Yeast Anticancer Drug Screen. Data for the rad50EPP+ strain (AID 151);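 also: 0% = growth of vehicle-treated control cultures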; conditions: S. cerevisiae rad50 mutant strain, active compounds read high
Method in brief: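 rad50EPP+ yeast treated with test compounds. Readout: growth vs vehicle control.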

[4] = NCI Yeast Anticancer Drug Screen. Data for the rad50 strain (AID 155);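 also: 0% = growth of vehicle-only cultures of the same strain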; conditions: S. cerevisiae rad50 strain growth inhibition, active compounds read high
Method in brief: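 DNA repair mutant yeast, compound exposure, growth read-out; inhibition is taken relative to vehicle.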

[5] = NCI Yeast Anticancer Drug Screen. Data for the mec2-1 strain (AID 157); conditions: S. cerevisiae mec2-1 strain, active compounds read high
Method in brief: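 Growth inhibition is read against vehicle-treated controls after compound exposure of the mec2-1 yeast strain, which is defective in DNA damage repair or cell cycle control.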

[6] = NCI Yeast Anticancer Drug Screen. Data for the rad14 strain (AID 159);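 also: 0% = growth of vehicle-treated control cultures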; conditions: S. cerevisiae rad14 strain growth inhibition, active compounds read high
Method in brief: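 DNA repair-defective yeast, compound-exposed; % growth inhibition derived by comparison with vehicle-treated controls.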

[7] = NCI Yeast Anticancer Drug Screen. Data for the sgs1 mgt1 strain (AID 161);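 also: 0% = growth of cultures given vehicle only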; conditions: S. cerevisiae sgs1 mgt1 strain, active compounds read high
Method in brief: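 Compounds are added to genetically altered yeast, and growth is compared with cultures given vehicle alone to give percent inhibition.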

[8] = NCI Yeast Anticancer Drug Screen. Data for the CLN2oe strain (AID 163);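 also: 0% = growth of vehicle-only control cultures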; conditions: S. cerevisiae CLN2oe strain, active compounds read high
Method in brief: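 Compound-treated yeast; growth vs vehicle ctrl = % inhibition. Genetically altered strain (cell-cycle control).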

[9] = NCI Yeast Anticancer Drug Screen. Data for the cln2 rad14 strain (AID 165);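 also: 0% = growth equal to vehicle treated cultures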; conditions: S. cerevisiae cln2 rad14 strain, active compounds read high
Method in brief: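 Growth inhibition, relative to vehicle-treated controls, is the read-out. The test organism is a yeast strain with defined genetic alterations, cln2 rad14.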

[10] = NCI Yeast Anticancer Drug Screen. Data for the bub3 strain (AID 167); conditions: S. cerevisiae bub3 mutant strain, active compounds read high
Method in brief: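 In this screen, a yeast mutant lacking normal mitotic checkpoint function is challenged with compound. Relative growth versus vehicle gives the inhibition value.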

[11] = NCI Yeast Anticancer Drug Screen. Data for the wt2 strain (AID 169);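 also: 0% = growth of vehicle-treated yeast cultures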; conditions: S. cerevisiae wt2 strain growth inhibition, active compounds read high
Method in brief: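 Compound exposure of yeast; growth compared with vehicle controls; inhibition reported.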

[12] = NCI Yeast Anticancer Drug Screen. Data for the mlh1 strain (AID 171);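 also: 0% = growth of vehicle-treated control cultures of the same strain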; conditions: S. cerevisiae mlh1 strain growth inhibition, active compounds read high
Method in brief: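 Compounds are applied to a genetically altered yeast strain, and its growth is compared with that of vehicle-treated cultures to give percent inhibition.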

[13] = NCI Yeast Anticancer Drug Screen. Data for the sgs1 strain (AID 173);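 also: 0% = growth of vehicle-only control cultures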; conditions: S. cerevisiae sgs1 mutant, active compounds read high
Method in brief: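 Compounds applied to genetically altered yeast; growth compared with vehicle-treated cultures to give % inhibition.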

[14] = NCI Yeast Anticancer Drug Screen. Data for the mlh1 rad18 strain (AID 175); conditions: S. cerevisiae mlh1 rad18 strain growth inhibition, active compounds read high
Method in brief: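 Cells of a genetically altered yeast strain, deficient in DNA damage repair, were treated with compound. Their growth was then compared with that of vehicle-treated cultures to give inhibition.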

[15] = NCI Yeast Anticancer Drug Screen. Data for the rad18 strain (AID 177); conditions: S. cerevisiae rad18 mutant growth inhibition, active compounds read high
Method in brief: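 Compounds are applied to a repair-deficient yeast strain, and growth is compared with that of vehicle-treated cultures to give percent inhibition.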

[16] = at 5.0 µM (retest, dose inferred, filed as 0.5)
[17] = at 50.0 µM (retest, dose inferred, filed as 5.0)

Measured: growth inhibition

CO[C@H](/C(C)=C/C=C/C(C)=C/c1coc(C)n1)[C@H](C)[C@H]1C[C@@H](O)[C@@]2(C)O[C@H]2/C=C/[C@@H](C)[C@@H]2C[C@@H](CC(=O)O2)C[C@H]2O[C@@H]2C(=O)O1
active: [1]; at 100.0 µM 93% | [2]; at 100.0 µM 93% | [4]; [17] 89% | [4]; at 100.0 µM 93% | [5]; [17] 93% | [5]; at 100.0 µM 93% | [6]; at 100.0 µM 91% | [7]; [17] 91% | [8]; at 100.0 µM 88% | [10]; at 33.0 µM 89% | [10]; [17] 95% | [10]; at 50.0 µM 83.3% | [10]; at 100.0 µM 96% | [11]; at 33.0 µM 81% | [11]; at 100.0 µM 92% | [12]; at 100.0 µM 94% | [13]; at 100.0 µM 91% | [14]; [17] 89% | [15]; at 100.0 µM 92%
inactive: [1]; at 1.2 µM 6% | [1]; at 3.7 µM -2% | [1]; at 11.0 µM 14% | [1]; at 33.0 µM 17% | [2]; at 1.2 µM 7% | [2]; at 3.7 µM -2% | [2]; at 11.0 µM 2% | [2]; at 33.0 µM 15% | [3]; at 1.2 µM -17% | [3]; at 3.7 µM -9% | [3]; at 11.0 µM -21% | [3]; at 33.0 µM -8% | [3]; at 100.0 µM -23% | [4]; at 1.2 µM -6% | [4]; at 3.7 µM -15% | [4]; [16] -9% | [4]; at 11.0 µM -26% | [4]; at 33.0 µM 4% | [4]; at 50.0 µM 39.1% | [5]; at 1.2 µM -9% | [5]; at 3.7 µM -5% | [5]; [16] -9% | [5]; at 11.0 µM -16% | [5]; at 33.0 µM 16% | [5]; at 50.0 µM 49.2% | [6]; at 1.2 µM -28% | [6]; at 3.7 µM -17% | [6]; at 11.0 µM -8% | [6]; at 33.0 µM -8% | [7]; [16] 15% | [7]; at 50.0 µM 20.6% | [8]; at 1.2 µM -24% | [8]; at 3.7 µM -17% | [8]; at 11.0 µM -13% | [8]; at 33.0 µM 1% | [9]; [16] 8% | [9]; [17] 54% | [9]; at 50.0 µM 19.4% | [10]; at 1.2 µM -19% | [10]; at 3.7 µM -10% | [10]; [16] 37% | [10]; at 11.0 µM 9% | [11]; at 1.2 µM -12% | [11]; at 3.7 µM -4% | [11]; at 11.0 µM -6% | [12]; at 1.2 µM 10% | [12]; at 3.7 µM 7% | [12]; at 11.0 µM 11% | [12]; at 33.0 µM 44% | [13]; at 1.2 µM 1% | [13]; at 3.7 µM 2% | [13]; at 11.0 µM -6% | [13]; at 33.0 µM 8% | [14]; [16] -9% | [14]; at 50.0 µM 33.4% | [15]; at 1.2 µM 0% | [15]; at 3.7 µM -12% | [15]; at 11.0 µM -14% | [15]; at 33.0 µM 6%
